{
  "source": "the supplement of paper PMC12494721",
  "note": "Where a name gives a salt, the structure may show the parent alone.",
  "data": [
    {"tested_on": "Ruminococcus gnavus DSM 108212", "assay": "growth (OD595) fold change vs plate DMSO controls (fold change (ratio)); higher = more growth", "conditions": "incubation time: 27 h, anaerobic, 37 °C", "how_it_was_run": "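Growth is the fold change relative to the median of plate DMSO controls. Readings came from anaerobic mGAM cultures in 96-well plates grown for 27 h at 37 °C and read at 595 nm. They were blank-subtracted, corrected for compound background with 20 µM compound solutions in water, and converted to OD with a calibration factor of 5. Values are means of 2 biological replicates, and fold changes above 1.5 were set to NA.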", "values": [
      {"smiles": "Nc1nc(CC(=O)Nc2ccc(CCNC[C@H](O)c3ccccc3)cc2)cs1", "note": "[Mirabegron] (20 µM)", "growth": 0.987},
      {"smiles": "CS(=O)(=O)OCCCCOS(C)(=O)=O", "note": "[Busulfan] (20 µM)", "growth": 1.09},
      {"smiles": "CCN(CC)CCOC(=O)C(Cc1cccc2ccccc12)CC1CCCO1", "note": "(centres undefined) [Nafronyl oxalate] (20 µM)", "growth": 1},
      {"smiles": "C[C@H]1O[C@@H](O[C@H]2[C@@H](O)C[C@H](O[C@H]3[C@@H](O)C[C@H](O[C@H]4CC[C@@]5(C)[C@H](CC[C@@H]6[C@@H]5C[C@@H](O)[C@]5(C)[C@@H](C7=CC(=O)OC7)CC[C@]65O)C4)O[C@@H]3C)O[C@@H]2C)C[C@H](O)[C@@H]1O", "note": "[Digoxin] (20 µM)", "growth": 0.945},
      {"smiles": "COc1cc(N)c(Cl)cc1C(=O)NC1CCN(CCCOc2ccc(F)cc2)CC1OC", "note": "(centres undefined) [Cisapride] (20 µM)", "growth": 0.705},
      {"smiles": "O=C(O[C@@H]1C[C@@H]2C[C@H]3C[C@H](C1)N2CC3=O)c1c[nH]c2ccccc12", "note": "[Dolasetron mesilate] (20 µM)", "growth": 1.07},
      {"smiles": "Cc1oncc1C(=O)Nc1ccc(C(F)(F)F)cc1", "note": "[Leflunomide] (20 µM)", "growth": 0.971},
      {"smiles": "CC(C)Cn1cnc2c(N)nc3ccccc3c21", "note": "[Imiquimod] (20 µM)", "growth": 0.323},
      {"smiles": "Clc1ccc2c(c1)C(N1CCNCC1)=Nc1ccccc1O2", "note": "[Amoxapine] (20 µM)", "growth": 1.37},
      {"smiles": "CCCCCN(C)CCC(O)(P(=O)(O)O)P(=O)(O)O", "note": "[Ibandronate sodium] (20 µM)", "growth": 0.926},
      {"smiles": "CN1CCc2c(c3ccccc3n2Cc2ccccc2)C1", "note": "[Mebhydroline 1,5-naphtalenedisulfonate] (20 µM)", "growth": 0.742},
      {"smiles": "C=C1/C(=C\\C=C2/CCC[C@]3(C)[C@@H]([C@H](C)/C=C/[C@@H](O)C4CC4)CC[C@@H]23)C[C@@H](O)C[C@@H]1O", "note": "[Calcipotriene] (20 µM)", "growth": 1.3},
      {"smiles": "Cc1nc(=O)c2cc(CN(C)c3ccc(C(=O)N[C@@H](CCC(=O)O)C(=O)O)s3)ccc2[nH]1", "note": "[Raltitrexed] (20 µM)", "growth": 1.21},
      {"smiles": "Cc1cn[nH]c1", "note": "[Fomepizole] (20 µM)", "growth": 1.15},
      {"smiles": "CC[C@@H]1C(=O)OC[C@@H]1Cc1cncn1C", "note": "[Pilocarpine nitrate] (20 µM)", "growth": 0.556},
      {"smiles": "C=C(CC)C(=O)c1ccc(OCC(=O)O)c(Cl)c1Cl", "note": "[Ethacrynic acid] (20 µM)", "growth": 1.19},
      {"smiles": "Cc1cccc(C)c1OCC(=O)N[C@@H](Cc1ccccc1)[C@@H](O)C[C@H](Cc1ccccc1)NC(=O)[C@H](C(C)C)N1CCCNC1=O", "note": "[Lopinavir] (20 µM)", "growth": 1.31},
      {"smiles": "OCCN1C[C@H](O)[C@@H](O)[C@H](O)[C@H]1CO", "note": "[Miglitol] (20 µM)", "growth": 1.05},
      {"smiles": "CCOc1ccccc1OCC1CNCCO1", "note": "(centres undefined) [Viloxazine hydrochloride] (20 µM)", "growth": 0.675},
      {"smiles": "CC[C@@]1(O)C(=O)OCc2c1cc1n(c2=O)Cc2cc3c(CN(C)C)c(O)ccc3nc2-1", "note": "[Topotecan] (20 µM)", "growth": 0.99},
      {"smiles": "CC(C)N1CCN(c2ccc(OCC3COC(Cn4cncn4)(c4ccc(Cl)cc4Cl)O3)cc2)CC1", "note": "(centres undefined) [Terconazole] (20 µM)", "growth": 1},
      {"smiles": "CN1CCN(c2c(F)cc3c(=O)c(C(=O)O)cn4c3c2OCN4C)CC1", "note": "[Marbofloxacin] (20 µM)", "growth": 1.36},
      {"smiles": "O=C(O)c1cc(=O)[nH]c(=O)[nH]1", "note": "[Orotic acid] (20 µM)", "growth": 1.22},
      {"smiles": "c1ccc2c(c1)Cc1ccccc1-2", "note": "[Fluorene] (20 µM)", "growth": 1.09},
      {"smiles": "Oc1c(Br)cc(Br)c2cccnc12", "note": "[Broxyquinoline] (20 µM)", "growth": 0.643},
      {"smiles": "CCC[C@@H]1C[C@@H](C(=O)N[C@@H]([C@H]2O[C@H](SC)[C@H](O)[C@@H](O)[C@H]2O)[C@H](C)Cl)N(C)C1", "note": "[Clindamycin hydrochloride] (20 µM)", "growth": 0.134},
      {"smiles": "COC(=O)Nc1nc2cc(Sc3ccccc3)ccc2[nH]1", "note": "[Fenbendazole] (20 µM)", "growth": 1.09},
      {"smiles": "CN(c1nccc(=O)[nH]1)C1CCN(c2nc3ccccc3n2Cc2ccc(F)cc2)CC1", "note": "[Mizolastine] (20 µM)", "growth": 1.24},
      {"smiles": "CC[N+](C)(C)c1cccc(O)c1", "note": "[Edrophonium chloride] (20 µM)", "growth": 1.17},
      {"smiles": "CC[C@@H]([C@H](C)O)n1ncn(-c2ccc(N3CCN(c4ccc(OC[C@@H]5CO[C@@](Cn6cncn6)(c6ccc(F)cc6F)C5)cc4)CC3)cc2)c1=O", "note": "[Posaconazole hydrate] (20 µM)", "growth": 1.03},
      {"smiles": "COCC1=C(C(=O)OC(C)OC(=O)OC(C)C)N2C(=O)[C@@H](NC(=O)/C(=N\\OC)c3csc(N)n3)[C@H]2SC1", "note": "(some centres undefined) [Cefpodoxime proxetil] (20 µM)", "growth": 1.18},
      {"smiles": "O=c1n(CCCN2CCN(c3cccc(Cl)c3)CC2)nc2ccccn12", "note": "[Trazodone hydrochloride] (20 µM)", "growth": 1.06},
      {"smiles": "CC1=C(C(=O)O)N2C(=O)[C@@H](NC(=O)[C@H](N)c3ccccc3)[C@H]2SC1", "note": "[Cephalexin monohydrate] (20 µM)", "growth": 0.987},
      {"smiles": "CCCSc1nc(N[C@@H]2C[C@H]2c2ccc(F)c(F)c2)c2nnn([C@@H]3C[C@H](OCCO)[C@@H](O)[C@H]3O)c2n1", "note": "[Ticagrelor] (20 µM)", "growth": 1.03},
      {"smiles": "Cc1cc(NS(=O)(=O)c2ccc(N)cc2)nc(C)n1", "note": "[Sulfisomidine] (20 µM)", "growth": 1.03},
      {"smiles": "CN1CCN(C(c2ccccc2)c2ccc(Cl)cc2)CC1", "note": "(centres undefined) [Chlorcyclizine hydrochloride] (20 µM)", "growth": 0.999},
      {"smiles": "OC[C@H](O)C(O)[C@@H](O)CO", "note": "[L-Arabinitol] (50 µM)", "growth": 0.985},
      {"smiles": "CC(C)COC(=O)OCN1C(=O)CN(CCN2CC(=O)N(COC(=O)OCC(C)C)C(=O)C2)CC1=O", "note": "[Sobuzoxane] (20 µM)", "growth": 1.09},
      {"smiles": "CCCNC(=O)NS(=O)(=O)c1ccc(Cl)cc1", "note": "[Chlorpropamide] (20 µM)", "growth": 1.03}
    ]}
  ]
}
